Most compounds without a hit are left out; they make up all but 1.7% or so of the library.
LANA-H2B inh = blocks KSHV LANA binding to histone H2A/H2B; cell-free LANA-H2A/H2B peptide, fluorescence polarization; AID 2629; 320,000 compounds, 0.6% hits; inhibition, % (test concentration not listed); Q9QR71; in the data active means inhibition mostly above about 10%, no sharp cut-off; inactive means mostly below about 6.7%
Target sequence (Q9QR71 whole entry, looked up): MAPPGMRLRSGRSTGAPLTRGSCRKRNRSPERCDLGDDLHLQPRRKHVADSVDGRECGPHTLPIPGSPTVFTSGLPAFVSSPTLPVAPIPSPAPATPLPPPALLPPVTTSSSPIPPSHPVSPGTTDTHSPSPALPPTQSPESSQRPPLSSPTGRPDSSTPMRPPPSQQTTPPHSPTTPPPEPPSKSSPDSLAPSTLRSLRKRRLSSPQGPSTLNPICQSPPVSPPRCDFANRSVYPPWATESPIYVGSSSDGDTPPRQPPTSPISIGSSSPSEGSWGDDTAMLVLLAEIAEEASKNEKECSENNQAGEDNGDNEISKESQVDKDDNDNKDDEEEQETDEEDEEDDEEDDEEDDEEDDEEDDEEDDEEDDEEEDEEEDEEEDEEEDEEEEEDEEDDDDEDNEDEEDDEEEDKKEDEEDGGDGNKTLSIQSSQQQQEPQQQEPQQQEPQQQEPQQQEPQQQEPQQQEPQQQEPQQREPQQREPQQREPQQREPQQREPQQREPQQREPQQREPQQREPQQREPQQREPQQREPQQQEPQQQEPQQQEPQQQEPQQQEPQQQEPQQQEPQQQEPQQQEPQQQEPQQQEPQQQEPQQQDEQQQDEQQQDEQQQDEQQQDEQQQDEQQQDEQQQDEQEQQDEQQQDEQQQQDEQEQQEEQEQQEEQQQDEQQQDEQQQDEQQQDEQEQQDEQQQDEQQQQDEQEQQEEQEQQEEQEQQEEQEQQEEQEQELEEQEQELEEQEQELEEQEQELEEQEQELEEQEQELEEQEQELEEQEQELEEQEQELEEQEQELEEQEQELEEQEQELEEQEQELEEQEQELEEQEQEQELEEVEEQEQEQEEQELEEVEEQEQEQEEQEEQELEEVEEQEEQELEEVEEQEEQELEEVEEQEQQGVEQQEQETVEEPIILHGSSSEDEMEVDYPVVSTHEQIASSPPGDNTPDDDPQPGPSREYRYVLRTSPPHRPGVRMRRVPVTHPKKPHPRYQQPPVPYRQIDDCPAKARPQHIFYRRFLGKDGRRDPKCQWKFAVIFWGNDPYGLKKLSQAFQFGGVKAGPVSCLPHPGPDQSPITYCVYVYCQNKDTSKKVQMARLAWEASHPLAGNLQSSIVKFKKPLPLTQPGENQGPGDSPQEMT
HDAC3 inh = blocks human histone deacetylase 3 | O15379 | recombinant HDAC3, fluorogenic peptide/trypsin coupled, fluorescence | inhibition, % at 8.3 µM | 320,000 compounds, 0.15% hits | AID 2718; in the data active means inhibition above about 26%, passing the limit was not always enough
CTSL1 counter = counter-screen for PFM18AAP inhibitors: inhibitors of F. hepatica cathepsin L1 | recombinant F. hepatica cathepsin L1, Z-Leu-Arg-MCA fluorescence | inhibition, % at 5.96 µM | 300,000 compounds, 0.49% hits | AID 1906;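 active means inhibition above the mean of all tested compounds plus 3 SD, set per screening campaign, cut at about 17% in these data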
HTR2A ag = mouse HTR2A agonism via beta-arrestin recruitment | AID 624169 | CHO-K1 mHTR2A beta-arrestin complementation, luminescence; percent of 30 µM serotonin response | activation, % at 7.6 µM | 360,000 compounds, 0.66% hits;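 active means activation above a run cutoff, the mean activation of all tested compounds plus 3 SD, cut at about 14% in these data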
OPRM1 ag = OPRM1 agonism in mouse HTR2A counterscreen. shares compounds with HTR2A ag. U2OS OPRM1 beta-arrestin PathHunter, luminescence; DMSO 0%, DAMGO 9.3 µM 100%. activation, % at 9.3 µM. 2,300 compounds, 5.3% hits. AID 624380;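 active means mean activation above the mean of DMSO-only wells plus 3 SD, cut at about 0.5% in these data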
m5-HT2A ag conf = mouse HTR2A agonism confirmed | 2,300 compounds, 19% hits | CHO-K1 PathHunter beta-arrestin recruitment, luminescence; DMSO 0%, 30 µM serotonin 100% | activation, % at 7.6 µM | shares compounds with HTR2A ag | AID 624381;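 active means mean activation across triplicates above the hit threshold derived in the original primary screen, cut at about 15% in these data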
Of the large screens only hits and unclear results are named; the others gave an inactive call (follow-up assays come after a bar, where shown).

COc1ccc(-n2nc3c(c2NC(=O)COc2cccc(OC)c2)CS(=O)(=O)C3)cc1	none
CC(C)CNC(=S)NNC(=O)c1ccco1	none
CCN(CC)c1ccc(S(=O)(=O)N2CCOCC2)cc1NC(=O)Cn1nc(C)c([N+](=O)[O-])c1C	none (no result: CTSL1 counter)
Cc1onc(-c2ccccc2)c1C(=O)N1CCN(c2ccccc2)CC1	none
COc1ccc(NC(=O)CN(C)C(=O)C2CC(=O)N(Cc3ccc(C)cc3)C2)cc1 (configuration not stated)	none
CN(Cc1ccccc1)CC(O)COc1ccc(CNCCCOc2cccnc2)cc1 (configuration not stated)	none
O=C(Nc1ccccc1C(=O)Nc1nnc(C(F)(F)F)s1)c1ccccc1	HTR2A ag 14 | OPRM1 ag inactive | m5-HT2A ag conf inactive
O=S(=O)(N1CCCCCC1)N1CCN(S(=O)(=O)N2CCOCC2)CC1	none
Cc1cc(C)cc(-c2nnc(SCC(=O)c3c(N)n(C4CC4)c(=O)[nH]c3=O)o2)c1	none (no result: LANA-H2B inh, HDAC3 inh, CTSL1 counter)
COc1ccccc1C(=O)C1CCCN(Cc2ccc3c(c2)OCCO3)C1 (configuration not stated)	HTR2A ag 33 | OPRM1 ag inactive | m5-HT2A ag conf 16
C[C@@H]1CN([C@@H](C)CO)S(=O)(=O)c2ccc(Br)cc2O[C@@H]1CN(C)S(=O)(=O)c1cn(C)cn1	HTR2A ag 17 (no result: LANA-H2B inh, HDAC3 inh, CTSL1 counter) | OPRM1 ag inactive | m5-HT2A ag conf inactive
Cn1c(=O)c2cc(NC(=O)Cc3ccccc3F)ccc2n1Cc1ccc(Cl)cc1	none (no result: LANA-H2B inh, HDAC3 inh, CTSL1 counter)
COc1ccccc1CNC(=O)c1cc(C(C)=O)c[nH]1	none
Cc1cccc(N2C(=O)C3C4C=CC(C4)C3C2=O)c1 (configuration not stated)	HTR2A ag 22 | OPRM1 ag inactive | m5-HT2A ag conf inactive
O=C1N(CN2CCN(c3cccc(Cl)c3)CC2)c2ccccc2C12OCCCO2	HTR2A ag 18 | OPRM1 ag inactive | m5-HT2A ag conf inactive
Cc1cc(C)c(CN2CCN(C(=O)Cn3cnc4c(NCc5ccccc5)ncnc43)CC2)c(C)c1	HTR2A ag 22 (no result: LANA-H2B inh, HDAC3 inh, CTSL1 counter) | m5-HT2A ag conf inactive
CCN(CC)c1ccc(C=NCCNS(=O)(=O)c2ccc(C)cc2)cc1	none
Cc1ccc(C)c(CN2CCN(c3ncccn3)CC2)c1	HTR2A ag 17 | OPRM1 ag inactive | m5-HT2A ag conf 62
O=C(O)Cc1ccc(NC(=O)c2ccc(NC(=O)C3CC3)cc2)cc1	none
CC(=O)c1ccccc1OCC(O)Cn1ccnc1 (configuration not stated)	HTR2A ag 21 | OPRM1 ag inactive | m5-HT2A ag conf inactive
Cc1ccccc1-c1ccc(/C=C2/SC(N3CCOCC3)=NC2=O)o1	HTR2A ag 21 | OPRM1 ag inactive | m5-HT2A ag conf 89
Cc1nc(SCC(=O)N2CCN(C(=O)c3cccs3)CC2)c2c(C)c(C)sc2n1	HTR2A ag 16 (no result: LANA-H2B inh, HDAC3 inh, CTSL1 counter) | OPRM1 ag inactive | m5-HT2A ag conf inactive
CO[C@@H]1CN(C)C(=O)c2ccc(NC(=O)C3CCC3)cc2OC[C@H](C)N(CC2CCCCC2)C[C@H]1C	HTR2A ag 21 (no result: LANA-H2B inh, HDAC3 inh, CTSL1 counter) | OPRM1 ag inactive | m5-HT2A ag conf inactive
CCCCn1c(N)c(N(CC(C)C)C(=O)c2ccc(Br)s2)c(=O)[nH]c1=O	none
COc1ccc(CN2C(=O)C(CC(=O)NCCc3ccccn3)CC(C(=O)N3CCOCC3)=C2C)cc1 (configuration not stated)	none (no result: LANA-H2B inh, HDAC3 inh, CTSL1 counter)
C[C@@H]1CN([C@H](C)CO)S(=O)(=O)c2ccc(C#Cc3ccccc3F)cc2O[C@H]1CN(C)C(=O)c1ccc2c(c1)OCO2	HTR2A ag 20 (no result: LANA-H2B inh, HDAC3 inh, CTSL1 counter) | OPRM1 ag inactive | m5-HT2A ag conf 32
Cc1ccc(N(CC(O)CN2C(=O)NC(C)(C)C2=O)S(=O)(=O)c2ccc([N+](=O)[O-])cc2)cc1 (configuration not stated)	none
O=C(Cc1ccc(NC(=O)C2CCCN(C(=O)C3CCCCC3)C2)cc1)Nc1cccc(C(=O)N2CCCC2)c1 (configuration not stated)	none (no result: LANA-H2B inh, HDAC3 inh, CTSL1 counter)
CCOC(=O)CCCCC(=O)c1[nH]c(=O)[nH]c1C[n+]1ccc(C)cc1	none
CCN(CC)c1ncnc2c1ncn2[C@H]1CN(Cc2ccccc2)C[C@@H](CO)O1	none (no result: LANA-H2B inh, HDAC3 inh, CTSL1 counter)
CCCCn1c(N)c(N(CC(C)C)C(=O)CSc2nn(-c3ccc(F)cc3)c(=S)s2)c(=O)[nH]c1=O	none (no result: LANA-H2B inh, HDAC3 inh, CTSL1 counter)
O=c1c(CN2CCN(c3cccc(Cl)c3)CC2)coc2c(Cl)cc(Cl)cc12	HTR2A ag 16 | OPRM1 ag inactive | m5-HT2A ag conf inactive
